Test [1] deals with Wnt5a (protein binding on small-molecule microarray). The test can be described thus: Wnt5a binders on small-molecule microarray, primary screen, biophysical, 635/667 nm fluorescence (AID 1142).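 Further: fluorescence read at 667 nm with signal to noise per printed feature.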 The conditions noted are these: 635 nm fluorescence, higher = more signal.
A short description of test [2]: cell viability in Huh7 cells, primary screen, cytotoxicity control for HCV replication inhibitor project, CellTiter-Glo luminescence, basal, 48 h (AID 1143).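 Further: Huh7 hepatoma cells carrying a hepatitis C replication reporter with no stimulus; test concentration not given here.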 The conditions noted are these: Huh7 HCV replicon, higher = more signal, called active from +8 up or from −8 down. A general note: ATP-based viability assays read luminescence as a measure of living cells.
Test [3] can be described thus: P. aeruginosa biofilm formation inhibitors, primary screen, PAO1 strain, BacTiter-Glo luminescence, LB-PBS (AID 1144). The note with it: 12 h, higher = more signal.
The nature of test [4]: CREB reporter modulators without forskolin, primary screen, cell-based, PC12, CRE-LacZ reporter, unstimulated (AID 1145). The note with it: no forskolin, luminescence, 4.5 h, higher = more signal, called active from +8 up or from −8 down.
The nature of test [5]: CREB reporter modulators under forskolin, primary screen, cell-based, PC12, CRE-LacZ reporter, forskolin-stimulated (AID 1146).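 Further: PC12 cells with 6xCRE LacZ reporter stimulated by forskolin 10 µM; beta-galactosidase reporter signal reflecting CREB driven transcription.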 The conditions noted are these: luminescence, 4.5 h, higher = more signal, called active from +8 up or from −8 down.
The target in test [6] is Streptavidin (Streptomyces avidinii) (UniProt P22629). The test can be described thus: streptavidin binders on small-molecule microarray, primary screen, artefact control for SMM compound annotation, biophysical, 635/667 nm fluorescence (AID 1147).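 Further: signal reflects streptavidin binding to arrayed compounds as a control protein.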 The conditions noted are these: streptavidin binding, higher = more signal.
Test [7] is described as follows: small-molecule binders of probe aInhba, primary screen, biochemical, small-molecule microarray, 635/667 nm fluorescence (AID 1148).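 Further: score merges 667nm spot fluorescence with signal-to-noise for antibody binding to printed compounds.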 The note with it: higher = more signal.
Test [8] has as its target Torsin-1A (Homo sapiens) (UniProt O14656). The test can be described thus: torsin A binders from cell lysate, primary screen, small-molecule microarray, wild-type, 635/667 nm (AID 1149). The conditions noted are these: COS7 hTOR1A-WT lysate, 635 nm fluorescence, higher = more signal.
The target is the same in test [9]. The test can be described thus: small-molecule binders of mutant TOR1A in lysate, primary screen, cell lysate, small-molecule microarray, COS7 lysate, 635/667 nm fluorescence (AID 1150).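 Further: score pools 667 nm emission and signal to noise measuring lysate protein binding.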 The note with it: COS7 hTOR1A mutant lysate, 635 nm fluorescence, higher = more signal.
The subject of test [10] is Sonic hedgehog protein (Shh). The test can be described thus: small-molecule binders of Shh protein, primary screen, biochemical, small-molecule microarray, 635/667 nm fluorescence (AID 1151).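 Further: Shh protein binding to compounds spotted on small-molecule microarray slides; score combines spot fluorescence intensity with signal-to-noise across triplicate slides.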 The note with it: small-molecule microarray binding, 635 nm fluorescence; higher = more signal.
The nature of test [11]: E. coli DRC41 culture turbidity changes, primary screen, E. coli filamentation inducer project, strain DRC41, OD650, 48 h (AID 1152).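 Further: E. coli MC1000 strain DRC41 lacking acrAB efflux pump and sulA.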 The note with it: E. coli DRC41 (acrAB sulA), higher = more signal, called active from +8 up or from −8 down.
A short description of test [12]: small-molecule binders of probe aLefty1, primary screen, biochemical, small-molecule microarray, 635/667 nm fluorescence (AID 1153).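 Further: score merges spot fluorescence with signal-to-noise ratio from the scanned slide images.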 The conditions noted are these: higher = more signal.
Test [13] is described as follows: PSAC antagonists in infected red cells, primary screen, cell-based, P. falciparum Indochina, OD700, 1 h (AID 1154). The conditions noted are these: P. falciparum Indochina infected RBC osmotic lysis, higher = more signal, called active from +8 up or from −8 down.
The nature of test [14]: PSAC antagonists in infected red cells, primary screen, cell-based, P. falciparum Indochina, OD700, 2 h (AID 1155).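 Further: lysis reports solute entry through the parasite surface anion channel PSAC; channel blockers reduce lysis of infected cells.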 The note with it: P. falciparum Indochina infected erythrocytes, osmotic lysis OD700; higher = more signal, called active from +8 up or from −8 down.
A short description of test [15]: osmotic lysis modulators in infected erythrocytes, primary screen, PSAC antagonist project, cell-based, P. falciparum Indochina, OD700, 3 h (AID 1156). The note with it: higher = more signal, called active from +8 up or from −8 down.
Test [16] is described as follows: PSAC antagonists in infected red cells, primary screen, cell-based, P. falciparum Indochina, OD700, 18 h (AID 1157). The conditions noted are these: P. falciparum Indochina infected erythrocytes, osmotic lysis OD700, 18 h; higher = more signal, called active from +8 up or from −8 down.
Test [17] is described as follows: modulators of S6 phosphorylation in cells, primary screen, cell-based, A549, cytoblot, luminescence, serum-stimulated (AID 1158).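 Further: serum-stimulated A549 lung adenocarcinoma cells; signal is phosphorylated S6 detected by cytoblot immunostaining with HRP secondary.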 The note with it: A549 phospho-S6 cytoblot, 5 h, higher = more signal.
For test [18], the target named is NADPH oxidase 2 (Homo sapiens) (UniProt P04839). The test can be described thus: NOX2-dependent H2O2 signal modulators, primary screen, NOX inhibitor project, cell-based, HEK293-NOX2, PMA-stimulated, Amplex Red fluorescence (AID 1159). Further: test concentration not given here. The conditions noted are these: 45 min, higher = more signal, called active from +8 up or from −8 down.
For test [19], the target named is NADPH oxidase 4 (Homo sapiens) (UniProt Q9NPH5). The test can be described thus: NOX4-dependent H2O2 signal modulators, primary screen, NOX inhibitor project, cell-based, HEK293-NOX4, tetracycline-induced, Amplex Red fluorescence (AID 1160). The note with it: 45 min, higher = more signal, called active from +8 up or from −8 down.
In test [20] the target is NADPH oxidase 5 (Homo sapiens) (UniProt Q96PH1). The test can be described thus: NOX5-dependent H2O2 signal modulators, primary screen, NOX inhibitor project, cell-based, HEK293-NOX5, Amplex Red fluorescence (AID 1161). The note with it: HEK293-NOX5, ionomycin, 45 min, higher = more signal.

Active and inactive are the calls of the source. Unless noted, how the calls were made is not given here.

Chain of NADPH oxidase 2 (Homo sapiens) (P04839 whole entry, looked up): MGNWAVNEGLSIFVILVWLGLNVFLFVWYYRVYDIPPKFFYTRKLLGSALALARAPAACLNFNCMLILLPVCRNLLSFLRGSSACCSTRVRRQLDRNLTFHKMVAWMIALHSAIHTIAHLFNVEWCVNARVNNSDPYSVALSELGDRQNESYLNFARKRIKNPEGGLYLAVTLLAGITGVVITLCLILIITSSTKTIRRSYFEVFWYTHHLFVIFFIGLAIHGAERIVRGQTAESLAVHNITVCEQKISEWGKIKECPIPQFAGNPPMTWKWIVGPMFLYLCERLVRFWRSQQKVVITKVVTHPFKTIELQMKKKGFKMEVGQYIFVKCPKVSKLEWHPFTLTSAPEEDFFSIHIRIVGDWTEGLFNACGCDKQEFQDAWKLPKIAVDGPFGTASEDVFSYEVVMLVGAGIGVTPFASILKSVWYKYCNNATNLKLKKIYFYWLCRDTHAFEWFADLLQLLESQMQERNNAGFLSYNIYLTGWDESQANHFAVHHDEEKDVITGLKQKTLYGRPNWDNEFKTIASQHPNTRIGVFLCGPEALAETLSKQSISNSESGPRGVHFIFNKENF
Chain of NADPH oxidase 4 (Homo sapiens) (Q9NPH5 whole entry, looked up): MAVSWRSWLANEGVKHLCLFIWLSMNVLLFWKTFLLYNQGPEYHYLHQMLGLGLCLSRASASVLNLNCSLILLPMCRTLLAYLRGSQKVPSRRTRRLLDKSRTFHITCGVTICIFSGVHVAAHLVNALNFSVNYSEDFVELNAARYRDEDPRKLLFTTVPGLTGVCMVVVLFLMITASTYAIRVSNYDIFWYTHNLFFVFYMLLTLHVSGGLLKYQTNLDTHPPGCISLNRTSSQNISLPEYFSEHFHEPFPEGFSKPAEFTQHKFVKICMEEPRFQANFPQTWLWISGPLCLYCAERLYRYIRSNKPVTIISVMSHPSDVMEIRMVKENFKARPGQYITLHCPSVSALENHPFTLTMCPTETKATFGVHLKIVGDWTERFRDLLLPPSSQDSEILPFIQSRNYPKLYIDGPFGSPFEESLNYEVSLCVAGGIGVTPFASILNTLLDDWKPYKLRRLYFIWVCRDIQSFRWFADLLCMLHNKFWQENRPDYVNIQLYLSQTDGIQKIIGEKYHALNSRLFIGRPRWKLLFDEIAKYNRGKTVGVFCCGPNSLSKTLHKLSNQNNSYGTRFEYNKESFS
Chain of NADPH oxidase 5 (Homo sapiens) (Q96PH1 whole entry, looked up): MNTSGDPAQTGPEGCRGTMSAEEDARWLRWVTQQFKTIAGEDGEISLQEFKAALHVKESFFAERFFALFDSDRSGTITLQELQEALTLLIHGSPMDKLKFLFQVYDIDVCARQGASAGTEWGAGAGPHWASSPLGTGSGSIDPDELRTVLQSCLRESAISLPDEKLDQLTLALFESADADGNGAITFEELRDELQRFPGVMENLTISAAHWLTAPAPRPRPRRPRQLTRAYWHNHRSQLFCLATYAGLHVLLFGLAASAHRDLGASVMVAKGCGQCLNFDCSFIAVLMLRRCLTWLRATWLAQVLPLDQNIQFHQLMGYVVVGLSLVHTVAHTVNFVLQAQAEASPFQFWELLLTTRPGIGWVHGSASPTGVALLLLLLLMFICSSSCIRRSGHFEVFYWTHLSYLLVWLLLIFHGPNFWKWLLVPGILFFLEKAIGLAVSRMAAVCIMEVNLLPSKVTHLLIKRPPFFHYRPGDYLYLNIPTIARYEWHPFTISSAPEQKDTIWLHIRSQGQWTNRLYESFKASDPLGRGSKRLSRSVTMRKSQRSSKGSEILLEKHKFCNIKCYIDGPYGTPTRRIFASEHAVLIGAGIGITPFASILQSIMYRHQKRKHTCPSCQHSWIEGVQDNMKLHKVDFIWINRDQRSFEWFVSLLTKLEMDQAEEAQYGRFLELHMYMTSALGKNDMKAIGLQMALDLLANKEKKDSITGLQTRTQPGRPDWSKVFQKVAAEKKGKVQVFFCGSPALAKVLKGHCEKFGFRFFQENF
Chain of Torsin-1A (Homo sapiens) (O14656 whole entry, looked up): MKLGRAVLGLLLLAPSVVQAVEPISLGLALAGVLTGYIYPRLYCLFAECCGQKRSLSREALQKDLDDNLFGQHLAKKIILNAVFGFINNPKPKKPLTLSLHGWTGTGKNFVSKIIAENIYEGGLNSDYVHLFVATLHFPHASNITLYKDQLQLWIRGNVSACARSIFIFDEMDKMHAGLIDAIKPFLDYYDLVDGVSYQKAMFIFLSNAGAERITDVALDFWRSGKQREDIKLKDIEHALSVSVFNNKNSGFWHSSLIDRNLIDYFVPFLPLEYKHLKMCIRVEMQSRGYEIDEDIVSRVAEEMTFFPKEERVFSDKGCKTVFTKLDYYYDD
Chain of Streptavidin (Streptomyces avidinii) (P22629 whole entry, looked up): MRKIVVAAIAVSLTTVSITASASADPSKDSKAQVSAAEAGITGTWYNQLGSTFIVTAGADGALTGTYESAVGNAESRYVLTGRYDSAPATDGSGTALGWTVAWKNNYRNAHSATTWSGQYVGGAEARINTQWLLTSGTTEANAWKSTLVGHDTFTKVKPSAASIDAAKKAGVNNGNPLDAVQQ

`C=CCOC(=O)[C@H]1[C@@H]2C(=O)O[C@@H](c3ccccc3)[C@@H](c3ccccc3)N2[C@@H](c2ccc(OCCOC(=O)[C@@H]3C[C@@H]4C(=O)N[C@@H](CCCCN(C)C)C(=O)N4[C@@H]3c3ccc(O)cc3)cc2)[C@]12C(=O)Nc1ccccc12`: the composite z-score in test [1] was 0.261; in test [6] it was -0.245; in test [7], -0.0468; in test [8], 0.756; in test [9], 0.73; in test [10] it was 1.96. In addition, the composite z-score in [12] was -0.0873. Besides, the z-score is -0.0273 (inactive) in test [2]; 0.283 (inactive) in [3]; 0.411 (inactive) in test [4]; 0.739 (inactive) in [5]; -1.53 (inactive) in [11]; 0.0625 (inactive) in test [13]. The z-score in [14] is 0.249 (inactive); in test [15], 3.35 (inactive); in test [16] it was 0.251 (inactive); in test [17], -0.444; in test [18] it was 2.51 (inactive); in test [19], 0.874 (inactive). The compound further registered a z-score in test [20] of 0.391.

With `[N-]=[N+]=NCc1ccccc1C[C@@]1(C(=O)NCc2ccccc2)N=C(c2ccc(OCCCO)cc2)O[C@@H]1c1ccccc1N=[N+]=[N-]`, the composite z-score in test [1] was 0.122; in test [6], 1.2; in test [7] it was -0.003; in test [8], 0.0959; in [9] it was 0.461; in test [10], -1.08. Moreover, the composite z-score in test [12] was -0.221. Further, the z-score in test [2] was -3.96 (inactive); in [3] it was 0.0507 (inactive); in test [4] it was 1.05 (inactive); in [5] it was -0.639 (inactive); in [11], -0.0632 (inactive); in test [13], 32.6 (active). Also, the z-score is 33.3 (active) in test [14]; 2.4 (inactive) in test [15]; 3.61 (inactive) in test [16]; 0.108 in test [17]; 0.0504 (inactive) in test [18]; -0.437 (inactive) in test [19]. Further, the z-score in [20] is -1.22.

Regarding `COC(=O)[C@@]1(Cc2ccc(OC)cc2)[C@@H]2C(=CC(=O)[C@H]2CC(=O)C(=O)N(C)C)CN1C(=O)c1ccccc1`, the composite z-score in [1] was 0.956; in test [6] it was 1.23; in test [7], 1.04; in test [8], 0.0826; in test [9], 0.387; in [10] it was -0.671. Besides, the composite z-score in test [12] was found to be 0.485. Further, the z-score is -3.7 (inactive) in test [2]; -0.946 (inactive) in test [3]; 0.0109 (inactive) in test [4]; 0.0777 (inactive) in [5]; -2.06 (inactive) in test [11]; 2.07 (inactive) in test [13]. Moreover, the z-score in test [14] was 0.584 (inactive); in [15] it was 0.481 (inactive); in test [16], 1.38 (inactive); in [17] it was 0.808; in test [18], -0.192 (inactive); in test [19], 1.39 (inactive). In test [20], this compound yielded a z-score of 1.32.

`COCCOC(=O)N1C(=O)[C@@]2(c3cc(C#CCNC(N)=O)ccc31)[C@H](C(=O)N1CCc3cc(OC)c(OC)cc3C1)[C@H]1C(=O)O[C@H](c3ccccc3)[C@H](c3ccccc3)N1[C@@H]2c1ccccc1OCCO`: the composite z-score came out at 0.358 in [1]; 0.639 in [6]; 0.0301 in [7]; 0.969 in [8]; 0.498 in [9]; 1.81 in test [10]. For the same compound, the composite z-score in [12] stood at 0.479. Further, the z-score was -2.32 (inactive) in test [2]; -0.772 (inactive) in [3]; 0.0776 (inactive) in test [4]; -0.979 (inactive) in [5]; 1.83 (inactive) in test [11]; 3.14 (inactive) in test [13]. Also, the z-score was 0.178 (inactive) in test [14]; 0.435 (inactive) in test [15]; -0.244 (inactive) in test [16]; 1.81 in [17]; 1.58 (inactive) in [18]; 1.09 (inactive) in test [19]. In [20], the z-score was -0.672.
